Test results from PubChem BioAssay (NCI).
Compounds without any hit were thinned out: in the full panel of roughly 83,000, 20% have a hit.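 Cells were grown in 96-well plates and exposed to the test compound at a single concentration for 48 hours; results are reported as percent growth, with values below 10 considered active.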 The source made the active and inactive calls.

Columns and labels:
Assay in all cases: NCI-60 one-dose screen, 48 h (100 = growth as untreated, 0 = no growth, -100 = all killed)
Conditions in all cases: 10 µM unless noted
NCI-H23 lung = tested on: NCI-H23 lung
NCI-H226 lung = tested on: NCI-H226 lung
NCI-H322M lung = tested on: NCI-H322M lung
HOP-62 NSCLC = tested on: HOP-62 NSCLC
NCI-H460 lung = tested on: NCI-H460 lung
HOP-92 NSCLC = tested on: HOP-92 NSCLC
NCI-H522 lung = tested on: NCI-H522 lung
A549/ATCC NSCLC = tested on: A549/ATCC NSCLC
786-0 renal = tested on: 786-0 renal
COLO 205 colon = tested on: COLO 205 colon

Measured: growth

CC1=C([Se]CC(OC(=O)[C@@H](CSSC(C)(C)C)NC(=O)OC(C)(C)C)C(=O)NC(C)(C)C)C(=O)c2ccccc2C1=O (some centres not stated)
active: NCI-H23 lung -63.7% | NCI-H226 lung -56.8% | NCI-H322M lung -73.6% | HOP-62 NSCLC -51% | NCI-H460 lung -52.1% | HOP-92 NSCLC -72.2% | NCI-H522 lung 7.01% | A549/ATCC NSCLC 1.99% | 786-0 renal -93.8% | COLO 205 colon -84.7%

NC(=O)C1(Nc2ccc(Br)cc2)CCCC1
inactive: NCI-H23 lung 97.5% | NCI-H226 lung 98.9% | NCI-H322M lung 107% | HOP-62 NSCLC 103% | NCI-H460 lung 110% | HOP-92 NSCLC 110% | NCI-H522 lung 92.9% | A549/ATCC NSCLC 103% | 786-0 renal 102% | COLO 205 colon 104%

CCOC(=O)c1c2c(n(-c3ccc(C#N)cc3)c1-c1ccccc1)C=CCC2
inactive: HOP-62 NSCLC 83.3%

CCCCCCn1c(-c2ccc(C(=O)O/N=C(\N)c3ccc4ccccc4c3)cc2)nc(-c2ccccc2)c1-c1ccccc1
inactive: HOP-62 NSCLC 81.7%

CC(=O)N1N=C(c2ccc(Nc3nc(Nc4ccc(F)cc4)nc(Nc4ccc(Cl)cc4)n3)cc2)CC1c1ccc(Cl)cc1 (configuration not stated)
inactive: NCI-H23 lung 84.6% | NCI-H322M lung 85.3% | HOP-62 NSCLC 84.1% | NCI-H460 lung 107% | HOP-92 NSCLC 64.1% | NCI-H522 lung 73.2% | A549/ATCC NSCLC 92.5% | 786-0 renal 98.2% | COLO 205 colon 94.3%

CCOC(=O)C1=C(N)Oc2c(sc3c(C)cccc23)C1c1ccc(F)cc1 (configuration not stated)
inactive: NCI-H23 lung 20.1% | NCI-H322M lung 51.5% | HOP-62 NSCLC 36.2% | HOP-92 NSCLC 91.7% | NCI-H522 lung 11.8% | A549/ATCC NSCLC 20.1% | 786-0 renal 33.4%
active: NCI-H460 lung 4.3% | COLO 205 colon -1.13%

BrCCCc1n(Cc2ccc3ccccc3c2)c2ccccc2[n+]1Cc1ccc2ccccc2c1
active: NCI-H23 lung -81.3% | HOP-62 NSCLC -65.7% | NCI-H460 lung -88.4% | HOP-92 NSCLC -77% | NCI-H522 lung -52.3% | A549/ATCC NSCLC -54.1% | 786-0 renal -90.7% | COLO 205 colon -61.2%
inactive: NCI-H322M lung 11.9%

O=C(N/N=C/c1ccc(Cl)cc1)c1ccc(C(F)(F)F)nc1Nc1cccc(C(F)(F)F)c1
inactive: HOP-62 NSCLC 43.5% | A549/ATCC NSCLC 19.5% | 786-0 renal 23.1%
active: NCI-H23 lung -36.7% | NCI-H322M lung 8.21% | NCI-H460 lung 6.99% | HOP-92 NSCLC -0.43% | NCI-H522 lung 8.57% | COLO 205 colon -12.6%

Cc1nn(-c2ccccc2)c(-n2ccnc2)c1/C=N/Nc1nc(-c2ccc(F)cc2)cs1
inactive: NCI-H23 lung 58.1% | NCI-H322M lung 88.8% | HOP-62 NSCLC 98.8% | NCI-H460 lung 83.3% | HOP-92 NSCLC 42.9% | NCI-H522 lung 73.6% | A549/ATCC NSCLC 65% | 786-0 renal 106% | COLO 205 colon 70.8%

CN1C(=O)N(C)C2Nn3c(s/c(=C\c4ccccc4)c3=O)=NC21 (configuration not stated)
inactive: NCI-H23 lung 101% | NCI-H322M lung 97% | HOP-62 NSCLC 97.8% | NCI-H460 lung 108% | HOP-92 NSCLC 100% | NCI-H522 lung 87.1% | A549/ATCC NSCLC 94.8% | 786-0 renal 101% | COLO 205 colon 111%

CC(C)OC(=O)Nc1ccc(-c2nc(-c3cccc(OCCN4CCOCC4)c3)c(-c3ccnc(Br)c3)[nH]2)cc1
active: 786-0 renal -33% | COLO 205 colon -5.63%
inactive: NCI-H23 lung 33% | NCI-H322M lung 46.5% | HOP-62 NSCLC 28.4% | NCI-H460 lung 30% | HOP-92 NSCLC 29.8% | NCI-H522 lung 49.9% | A549/ATCC NSCLC 40%

COc1cc(C(=O)N2N=C(c3ccc(S(C)(=O)=O)cc3)CC2c2ccco2)cc(OC)c1OC (configuration not stated)
inactive: NCI-H23 lung 76.9% | NCI-H322M lung 95% | NCI-H460 lung 58.2% | HOP-92 NSCLC 39.8% | NCI-H522 lung 11.9% | A549/ATCC NSCLC 58.2% | 786-0 renal 75.1% | COLO 205 colon 69.8%

O=C1CCC(C(=O)NCCNCCNC(=O)C2CCC(=O)N2)N1 (configuration not stated)
inactive: NCI-H23 lung 106% | NCI-H322M lung 104% | NCI-H460 lung 102% | HOP-92 NSCLC 80.6% | NCI-H522 lung 72.5% | A549/ATCC NSCLC 88.4% | 786-0 renal 101% | COLO 205 colon 110%

COc1ccc(C2CC(c3ccc(Nc4nc(Nc5ccc(F)cc5)nc(Nc5ccc(Cl)cc5)n4)cc3)=NN2C(C)=O)cc1 (configuration not stated)
inactive: NCI-H23 lung 91.8% | NCI-H322M lung 123% | HOP-62 NSCLC 110% | NCI-H460 lung 102% | HOP-92 NSCLC 82.8% | NCI-H522 lung 58.1% | A549/ATCC NSCLC 90.2% | 786-0 renal 98.9% | COLO 205 colon 96.1%

C=C(C)[C@@H]1CC[C@]2(N=C=O)CC[C@]3(C)[C@H](CC[C@@H]4[C@@]5(C)Cc6c([nH]c7ccccc67)C(C)(C)[C@@H]5CC[C@]43C)[C@@H]12
inactive: NCI-H23 lung 98% | NCI-H322M lung 88.4% | HOP-62 NSCLC 89% | NCI-H460 lung 39.5% | HOP-92 NSCLC 66.2% | NCI-H522 lung 53.4% | A549/ATCC NSCLC 73.5% | 786-0 renal 66.7% | COLO 205 colon 65.6%

COc1cccc(/C=C2\C=C(c3ccccc3)N(Cc3ccccc3)C2=O)c1
inactive: NCI-H23 lung 71.1% | NCI-H322M lung 51% | HOP-62 NSCLC 69.4% | NCI-H460 lung 72.3% | HOP-92 NSCLC 18.1% | NCI-H522 lung 56.4% | A549/ATCC NSCLC 47.9% | 786-0 renal 57.3% | COLO 205 colon 74.3%

COc1ccc(-c2[nH]ncc2-c2cc3c(c(OC)c2)OCC(=O)N3)cc1
inactive: NCI-H23 lung 30% | NCI-H322M lung 43% | HOP-62 NSCLC 27.2% | HOP-92 NSCLC 63% | A549/ATCC NSCLC 35.2% | 786-0 renal 27%
active: NCI-H460 lung 5.89% | NCI-H522 lung -47.2% | COLO 205 colon -24.9%

COC(=O)Nc1ccc(-c2nc(-c3cccc(OC)c3)c(-c3ccnc(Br)c3)[nH]2)cc1
inactive: NCI-H23 lung 67.7% | NCI-H322M lung 62.2% | HOP-62 NSCLC 59.4% | NCI-H460 lung 61.2% | HOP-92 NSCLC 62.8% | NCI-H522 lung 57.9% | A549/ATCC NSCLC 54.4% | 786-0 renal 37.4% | COLO 205 colon 79.7%

CCCC1CCC(O)(C(C)(O)C(=O)NC2C(=O)N3NCCCC3C(=O)N(O)C(C)C(=O)N3NCCCC3C(=O)N3NCC(O)CC3C(=O)NC(C)C(=O)OC2C(C)C)OC1CC (configuration not stated)
active: NCI-H23 lung -85.9% | NCI-H322M lung -90.8% | HOP-62 NSCLC -76% | NCI-H460 lung -82.4% | HOP-92 NSCLC -61.5% | NCI-H522 lung -25% | A549/ATCC NSCLC -66.4% | 786-0 renal -78.6% | COLO 205 colon -89%

NCCCNc1nc2ccc(Cl)cc2c2c(=O)c3cc(F)ccc3sc12
active: NCI-H460 lung -68.8%
inactive: NCI-H23 lung 82.9% | NCI-H322M lung 74.9% | HOP-62 NSCLC 81.9% | HOP-92 NSCLC 30.3% | NCI-H522 lung 62.4% | A549/ATCC NSCLC 58.2% | 786-0 renal 72.7% | COLO 205 colon 31.9%

NCCNc1nc2ccccc2c2c(=O)c3cc(F)ccc3sc12
active: COLO 205 colon -1%
inactive: NCI-H23 lung 84.9% | NCI-H322M lung 72.6% | HOP-62 NSCLC 76.5% | NCI-H460 lung 12.2% | HOP-92 NSCLC 59.1% | NCI-H522 lung 79.4% | A549/ATCC NSCLC 66.1% | 786-0 renal 73.5%

COc1ccc(/C=C(\C#N)n2nnc3c(F)cccc32)cc1
active: NCI-H460 lung 2.99% | COLO 205 colon -6.97%
inactive: NCI-H23 lung 18% | NCI-H322M lung 37.9% | HOP-62 NSCLC 28.7% | HOP-92 NSCLC 21.4% | NCI-H522 lung 11.6% | A549/ATCC NSCLC 35.6% | 786-0 renal 15.9%
